From the supplement of paper PMC10646978
± gives the standard deviation.

Experiments:
Settings in all cases: modulator concentration 10 µM
[1] = test system: RAW-Dual (murine macrophage reporter line); experiment: NF-kB reporter (SEAP) activity fold change vs agonist alone; higher = enhanced NF-kB activity
Outline: (§1)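 RAW-Dual murine macrophage reporter cells were seeded at 50 000 per well in 384-well plates and pre-incubated 1 hour at 37 °C with compound pin-transferred to 10 μM final. After 1 hour, a PRR agonist was added and cells incubated overnight. Supernatant NF-κB (SEAP, QUANTI-Blue, 620 nm absorbance) and IRF (Lucia luciferase, QUANTI-Luc, luminescence) signals were divided by the mean agonist-only control on the same plate to give fold change. Two replicate plates were averaged, with errors by propagation.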

[2] = test system: RAW-Dual (murine macrophage reporter line); experiment: IRF reporter (Lucia luciferase) activity fold change vs agonist alone; higher = enhanced IRF activity
Outline: as §1

[3] = test system: RAW-Dual (murine macrophage reporter line); experiment: viability score (confluency relative to resting cells, overnight) (fraction); higher = more viable, active = viable (0.7 or more)
Outline: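 RAW-Dual macrophages in 384-well plates were incubated overnight with compound, final concentration 10 μM. Confluency images from IncuCyte were processed in IncuCyte software into two masks covering all imaged wells. The viability score is each well's confluency relative to resting cells, and a compound met the cutoff when both masks exceeded 70% of resting cells.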

[4] = agonist: CpG ODN 1826 0.5 ug/mL

SMILES	NF-kB reporter [1, 4]	NF-kB reporter ([1]; agonist: LPS 0.1 ug/mL)	NF-kB reporter ([1]; agonist: MPLA […])	IRF reporter ([2]; agonist: 3'3'-cGAMP 10 ug/mL)	IRF reporter ([2]; agonist: LPS 0.1 ug/mL)	IRF reporter ([2]; agonist: MPLA […])	viability score [3]
O=C(NCC(F)(F)F)c1ccc(OCC2CCOCC2)nc1	0.911 ± 0.044	0.87 ± 0.093	1.09 ± 0.064	0.937 ± 0.044	1.3 ± 0.24	1.51 ± 0.46	0.993 (active)
Nc1nc(Cl)nc2c1ncn2[C@@H]1O[C@H](CO)[C@@H](O)[C@@H]1F	2.13 ± 0.16	1.41 ± 0.13	1.4 ± 0.087	1.08 ± 0.26	1.01 ± 0.045	0.918 ± 0.15	0.482 (inactive)
CCN(CC)CCNC(=O)c1c(C)[nH]c(/C=C2\C(=O)Nc3ccc(F)cc32)c1C.O=C(O)C[C@H](O)C(=O)O	0.186 ± 0.011	0.791 ± 0.11	0.636 ± 0.061	0.0261 ± 0.0039	0.048 ± 0.0053	0.0544 ± 0.016	0.117 (inactive)
CC(=O)N1CCN(c2ccc(OC[C@H]3CO[C@](Cn4ccnc4)(c4ccc(Cl)cc4Cl)O3)cc2)CC1	0.723 ± 0.072	1.06 ± 0.071	1.03 ± 0.025	0.925 ± 0.094	1.07 ± 0.15	1.07 ± 0.27	1 (active)
CC(C)(C)C(=O)NCc1cccnc1-c1cccnc1	0.968 ± 0.052	1.02 ± 0.1	0.892 ± 0.047	0.972 ± 0.052	0.982 ± 0.061	0.97 ± 0.13	1.01 (active)
O=[N+]([O-])c1ccc(C=CC=Nc2ccc(-c3nc4ccccc4s3)c(O)c2)cc1	0.813 ± 0.06	1.04 ± 0.067	0.971 ± 0.034	0.746 ± 0.042	0.973 ± 0.082	0.946 ± 0.079	0.994 (active)
CCN(CC)c1ccc(-c2noc(CN3CCSCC3)n2)cn1	0.986 ± 0.055	1.15 ± 0.099	0.902 ± 0.041	0.983 ± 0.059	1.15 ± 0.14	1.13 ± 0.37	1.01 (active)
CC(C)(C)C1CCc2c(sc(NC(=O)c3ccc(Cl)cc3)c2C(N)=O)C1 (configuration not stated)	1.02 ± 0.086	1.05 ± 0.093	0.91 ± 0.081	0.961 ± 0.043	1.55 ± 0.23	1.16 ± 0.089	1.01 (active)
COc1ccccc1N1C(=O)C(=Cc2ccc3c(c2)OCO3)SC1=S	0.99 ± 0.16	1.05 ± 0.17	0.945 ± 0.14	0.951 ± 0.046	1.2 ± 0.24	1.22 ± 0.36	0.999 (active)
Cc1occc1C(=O)Nc1ccc([N+](=O)[O-])cc1Cl	0.88 ± 0.079	0.851 ± 0.066	0.898 ± 0.026	1.02 ± 0.088	0.931 ± 0.12	0.874 ± 0.2	0.995 (active)
O=S1(=O)N=C(Oc2ccc3ccccc3c2)c2ccccc21	0.889 ± 0.15	1.23 ± 0.1	1.22 ± 0.21	0.91 ± 0.063	0.942 ± 0.14	0.991 ± 0.11	0.992 (active)
